Source: PubChem BioAssay
GRK2 inh = human GRK2 inhibition via aptamer displacement; P25098; bead flow cytometry, FAM-aptamer displacement from GRK2; inhibition of aptamer binding, % at 10 µM; 0.59% of 330,000 active; AID 488847;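 active means inhibition of aptamer binding above 40%, roughly 3 SD of noise, on plates passing a quality check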;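 further: median bead fluorescence of bound FAM aptamer so fluorescent compounds give negative values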
HDAC3 inh = human HDAC3 inhibition | AID 2718 | inhibition, % at 8.3 µM | recombinant HDAC3, fluorogenic peptide/trypsin coupled, fluorescence | O15379 | 0.15% of 320,000 active; in the data active means inhibition above about 26%, passing the limit was not always enough
H9c2 protect = modulators protecting cardiomyocytes from myocardial damage. H9c2 cardiomyocytes, H2O2 injury protection, ATPLite, 2 h. protection from H2O2 cell death, % at 20 µM. 0.63% of 360,000 active;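 active means compounds giving at least 50% protection of heart cells from peroxide-induced death in the single-dose screen, raw or plate-pattern-corrected value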;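 further: 0% = DMSO wells with peroxide and 100% = DMSO wells without peroxide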
Neddylation inh = inhibitors of human cullin neddylation. P61081+Q13564. TR-FRET cullin neddylation, biochemical. inhibition, % at 25 µM. 0.58% of 360,000 active. AID 651699; in the data active means inhibition above about 36%
Target sequence (P61081 whole entry, looked up): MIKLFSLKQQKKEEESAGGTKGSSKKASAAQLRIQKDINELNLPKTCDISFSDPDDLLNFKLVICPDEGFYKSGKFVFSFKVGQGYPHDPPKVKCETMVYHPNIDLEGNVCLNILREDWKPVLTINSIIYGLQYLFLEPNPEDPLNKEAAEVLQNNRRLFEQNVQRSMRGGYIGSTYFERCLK
Target sequence (Q13564 whole entry, looked up): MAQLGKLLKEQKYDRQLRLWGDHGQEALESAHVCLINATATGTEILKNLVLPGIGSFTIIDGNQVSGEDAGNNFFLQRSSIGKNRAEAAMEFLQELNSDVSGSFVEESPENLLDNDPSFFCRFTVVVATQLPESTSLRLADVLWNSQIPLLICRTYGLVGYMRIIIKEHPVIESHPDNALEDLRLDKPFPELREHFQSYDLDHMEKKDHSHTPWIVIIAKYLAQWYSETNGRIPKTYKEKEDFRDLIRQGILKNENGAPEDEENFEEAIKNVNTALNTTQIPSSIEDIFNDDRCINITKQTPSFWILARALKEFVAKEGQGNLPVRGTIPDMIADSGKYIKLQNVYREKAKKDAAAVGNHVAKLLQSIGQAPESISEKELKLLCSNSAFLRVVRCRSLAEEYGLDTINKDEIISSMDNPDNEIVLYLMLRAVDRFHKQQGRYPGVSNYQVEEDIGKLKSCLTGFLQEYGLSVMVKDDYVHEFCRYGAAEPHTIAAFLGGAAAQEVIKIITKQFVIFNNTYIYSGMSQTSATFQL
Neddyl conf = confirmation of human cullin neddylation inhibitors; 13% of 1,800 active; shares compounds with Neddylation inh; AID 652217; TR-FRET cullin neddylation biochemical assay; calls only at 25 µM; in the data active means inhibition above about 40%;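 further: neddylation substrate is the cullin 1 ring ligase complex with SKP2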
* marks the source's active call; other numbers are inactive results; i = inactive; x = no result shown; + = active, no number; ! = a repeat was not active. Hits are enriched below; roughly 1.8% of the tested compounds scored in any of these assays.

SMILES | GRK2 inh | HDAC3 inh | H9c2 protect | Neddylation inh | Neddyl conf
CC(C)(C)NC(=O)c1cc(NC(=O)c2cccs2)cc(NC(=O)c2cccs2)c1 | 0 | -3 | 63* | 19 | x
O=S(=O)(c1ccc(Cl)cc1)N1c2ccccc2Oc2nc3ccccc3nc21 | 11 | -4 | 8 | 41* | i
CC(NC(=O)c1ccco1)C(=O)N1CCc2ccccc2C1 (stereo unspecified) | 1 | -2 | 19 | 7 | x
O=C(c1ccc(Br)o1)N1CCN(c2ccc(F)cc2)CC1 | 0 | -3 | 0 | -10 | x
COc1ccc(/C=N\NC(=O)c2cc(O)c(O)c(O)c2)cc1COc1ccc(C(=O)OCC(C)C)cc1 | 4 | 0 | 53* | -1 | x
Cc1cc(SCC(=O)Nc2ccc(O)cc2)n2ncc(-c3ccccc3)c2n1 | 0 | x | -4 | 39* | i
CC(=O)C(Cc1ccccc1)NC(=O)CN1c2cccc3cccc(c23)S1(=O)=O (stereo unspecified) | 3 | -6 | 8 | 28* | i
O=C(CCCc1c[nH]c2ccccc12)N1CCN(c2ccc(N3CCOCC3)nn2)CC1 | 2 | -1 | 2 | 44* | +
c1nc2sc3c(c2c2nnnn12)CCC3 | 2 | -10 | 5 | 41* | i
Cn1nc(C(=O)Nc2cccnc2)c2ccccc2c1=O | 1 | -5 | 7 | -6 | x
Cc1cccc2cc(C#N)c(NCCNC(=O)c3ccccc3)nc12 | x | x | 1 | -87 | x
O=C(/C=C/c1ccccc1[N+](=O)[O-])N1CCc2ccccc2C1 | 2 | -3 | 0 | -17 | x
CC(=O)Nc1ccc(Oc2ccc([N+](=O)[O-])cc2Cl)cc1 | 0 | 6 | -9 | -24 | x
CCOC(=O)c1cnn2c(N)c(C#N)cnc12 | 0 | 0 | 3 | 39* | i
Cc1ccn2c(=O)c(C(=O)NCCCN3CCCCC3C)c(O)nc2c1 (stereo unspecified) | 0 | -12 | -2 | 45* | i
Nc1nc(SCC(=O)N2N=C3/C(=C/c4ccco4)CCCC3C2c2ccco2)n[nH]1 (stereo unspecified) | 0 | 9 | 1 | 8 | x
Cn1c(N/N=C/c2cccs2)nc2c1c(=O)n(Cc1ccccc1)c(=O)n2C | 1 | -3 | 11 | 39* | i
Nc1ccn([C@@H]2O[C@H](CN=C3NS(=O)(=O)c4ccccc43)[C@@H](O)[C@H]2O)c(=O)n1 | x | x | 6 | 1 | x
COc1cccc(/C=C/C(=O)OCC(=O)Nc2ccc(S(=O)(=O)N3CCCC3)cc2)c1 | 1 | -1 | -2 | x | x
O=C1c2ccc(-c3ccc4c(c3)C(=O)N(CCCO)C4=O)cc2C(=O)N1CCCO | 2 | -17 | 20 | 54* | i
CN(C)c1ccnc(Oc2ccc(C(C)(C)C)cc2)c1C#N | 0 | -72 | -12 | 3 | x
CCCC1(c2ccccc2)NC(=O)N(CC(=O)Nc2cc(C)ccc2OC)C1=O (stereo unspecified) | 1 | 5 | -3 | 1 | x
CNC(=O)C[C@H]1C(=O)N(Cc2ccccc2)C[C@@H]1C | x | x | 4 | 4 | x
O=C(Cn1[nH]c(=O)c2ccccc2c1=O)OCC(=O)c1ccc(Br)cc1 | 2 | -2 | 10 | 14 | x
O=C(Nc1nc(-c2cc(F)ccc2F)cs1)C1=NN(c2ccccc2)C(=O)CC1 | 0 | 7 | 51* | 12 | x
SMILES | GRK2 inh | HDAC3 inh | H9c2 protect | Neddylation inh | Neddyl conf
CC(=O)Nc1cccc2c1C(=O)N(c1ccc(OC(C)=O)cc1)C2=O | 0 | 7 | 2 | -34 | x
Cc1ccccc1OCC(=O)N/N=C/c1ccncc1 | 1 | 3 | 13 | -6 | x
COc1ccc(C)cc1Nc1nc(N)c2cc(OC)c(OC)cc2n1 | 0 | -5 | -20 | 35 | x
C=CCOc1ccc(/C=N/NC(=O)C(=O)Nc2ccccn2)cc1OC | 0 | 8 | 5 | -4 | x
Cc1cc(C=O)c(C)c2c1[nH]c1ccccc12 | x | x | -3 | 40* | i
Cc1cc2n(n1)C(c1ccc3c(c1)OCO3)Nc1ccccc1-2 (stereo unspecified) | 2 | -4 | 4 | 41* | i
Cc1nc2c(=O)[nH]c3ccccc3c2o1 | 5 | 0 | 14 | 3 | x
O=C(O)c1ccc2c(=O)n3c(nc2c1)/C(=C/c1ccc(C(F)(F)F)cc1)CC3 | 0 | 9 | -1 | 49* | +
C=C(Cl)COc1ccc2c(CC)cc(=O)oc2c1 | 0 | -7 | -1 | 42* | i
O=C(NNC(=O)c1cc(O)c(O)c(O)c1)NC1CCCCC1 | 0 | -12 | 1 | 0 | x
CCC(=O)Nc1ccc(C(=O)CSc2nnc(-c3ccc(NS(=O)(=O)CC)cc3)o2)cc1OC | 1 | -4 | -1 | 44* | i
